Molecules are shown by their SMILES. The panel holds about 79,000 compounds, 15% with a hit somewhere; the sample as a whole holds those more often. Unmarked numbers belong to inactive results. Active and inactive are the calls of the source. No stated cut-off is given here; in the data, active means growth inhibition above about 70%; inactive means the rest.

A short description of test [1]: NCI Yeast Anticancer Drug Screen. Data for the rad50 strain (AID 155).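 Further: 0% = growth of vehicle-only cultures of the same strain.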 The note with it: S. cerevisiae rad50 strain growth inhibition, active compounds read high. A digest of the protocol:
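Inhibition values express reduced yeast growth in compound-treated cultures relative to vehicle-treated controls.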

Test [2] is described as follows: NCI Yeast Anticancer Drug Screen. Data for the mec2-1 strain (AID 157). The note with it: S. cerevisiae mec2-1 strain, active compounds read high. The essentials: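 Mutant yeast (mec2-1) grown with compound; growth inhibition relative to vehicle control reported.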
A short description of test [3]: NCI Yeast Anticancer Drug Screen. Data for the sgs1 mgt1 strain (AID 161).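 Further: 0% = growth of cultures given vehicle only.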 The note with it: S. cerevisiae sgs1 mgt1 strain, active compounds read high. The essentials:
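Percent growth inhibition was derived by comparing compound-exposed mutant yeast with vehicle-exposed cultures. The strain carries alterations in DNA damage repair.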

Test [4] can be described thus: NCI Yeast Anticancer Drug Screen. Data for the cln2 rad14 strain (AID 165).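 Further: 0% = growth equal to vehicle treated cultures.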 The note with it: S. cerevisiae cln2 rad14 strain, active compounds read high. A digest of the protocol: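 Readout is yeast growth inhibition versus vehicle-treated controls, using a strain with cln2 and rad14 alterations exposed to compound.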
Test [5] can be described thus: NCI Yeast Anticancer Drug Screen. Data for the bub3 strain (AID 167). Particulars: S. cerevisiae bub3 mutant strain, active compounds read high. A digest of the protocol: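 Steps: expose the mutant yeast strain to compound; grow alongside vehicle-treated cultures; measure growth; express inhibition against the vehicle cultures.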
Test [6] is described as follows: NCI Yeast Anticancer Drug Screen. Data for the mlh1 rad18 strain (AID 175). The note with it: S. cerevisiae mlh1 rad18 strain growth inhibition, active compounds read high. The essentials: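 Genetically defined yeast (DNA repair-deficient) exposed to compounds; growth inhibition determined relative to vehicle.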
[7] abbreviates: at 5.0 µM (retest, dose inferred, filed as 0.5).
Setting [8] is: at 50.0 µM (retest, dose inferred, filed as 5.0).

Turning to `Cc1c(NC(=O)CCl)c(=O)oc2c(C)c3occc(=O)c3cc12`, the growth inhibition in test [1] (setting [7]) was 59%; in test [1] (setting [8]), 97% (active); in test [1] (at 50.0 µM), 96.8% (active); in test [2] (setting [7]), 16%; in test [2] (setting [8]), 93% (active); in test [2] (at 50.0 µM), 83.8% (active). For the same compound, the growth inhibition in test [3] (setting [7]) is 7%; in test [3] (setting [8]), 89% (active); in test [3] (at 50.0 µM) it was 90.8% (active); in test [4] (setting [7]), 10%; in test [4] (setting [8]), 85% (active); in test [4] (at 50.0 µM), 29.3%. Further, the growth inhibition in test [5] (setting [7]) is 10%; in test [5] (setting [8]), 91% (active); in test [5] (at 50.0 µM) it was 79.2% (active); in test [6] (setting [7]) it was 13%; in test [6] (setting [8]) it was 94% (active); in test [6] (at 50.0 µM), 92% (active).

As for `NCc1ccccc1-c1c2nc(c(-c3ccccc3CN)c3ccc([nH]3)c(-c3ccccc3CN)c3nc(c(-c4ccccc4CN)c4ccc1[nH]4)C=C3)C=C2`, the growth inhibition in test [1] (setting [7]) is 41%; in test [1] (setting [8]) it was 84% (active); in test [1] (at 50.0 µM) it was 79% (active); in test [2] (setting [7]) it was 34%; in test [2] (setting [8]), 83% (active); in test [2] (at 50.0 µM), 83% (active). The growth inhibition in test [3] (setting [7]) was 37%; in test [3] (setting [8]), 82% (active); in test [3] (at 50.0 µM), 86.2% (active); in test [4] (setting [7]), 32%; in test [4] (setting [8]), 66%; in test [4] (at 50.0 µM), 78.8% (active). The growth inhibition in test [5] (setting [7]) was 37%; in test [5] (setting [8]), 90% (active); in test [5] (at 50.0 µM), 79.7% (active); in test [6] (setting [7]), 54%; in test [6] (setting [8]), 84% (active); in test [6] (at 50.0 µM) it was 76.2% (active).

`NCCC1=CCCCC1`: the growth inhibition in test [1] (setting [7]) was 1%; in test [1] (setting [8]) it was 95% (active); in test [1] (at 50.0 µM), 88.2% (active); in test [2] (setting [7]), 5%; in test [2] (setting [8]), 97% (active); in test [2] (at 50.0 µM), 90.5% (active). For the same compound, the growth inhibition in test [3] (setting [7]) was 2%; in test [3] (setting [8]), 98% (active); in test [3] (at 50.0 µM), 88.3% (active); in test [4] (setting [7]) it was -7%; in test [4] (setting [8]) it was 96% (active); in test [4] (at 50.0 µM) it was 35.6%. The growth inhibition in test [5] (setting [7]) is -4%; in test [5] (setting [8]), 96% (active); in test [5] (at 50.0 µM) it was 65%; in test [6] (setting [7]), -2%; in test [6] (setting [8]), 97% (active); in test [6] (at 50.0 µM), 90% (active).

For the compound `S=C(NC/C(Br)=C/Br)Nc1cccc2ccccc12`, the growth inhibition in test [1] (setting [7]) was -30%; in test [1] (setting [8]), 99% (active); in test [1] (at 50.0 µM) it was 86% (active); in test [2] (setting [7]), -18%; in test [2] (setting [8]), 99% (active); in test [2] (at 50.0 µM) it was 89.8% (active). Further, the growth inhibition was -21% in test [3] (setting [7]); 99% (active) in test [3] (setting [8]); 85.6% (active) in test [3] (at 50.0 µM); -5% in test [4] (setting [7]); 99% (active) in test [4] (setting [8]); 88.8% (active) in test [4] (at 50.0 µM). Moreover, the growth inhibition in test [5] (setting [7]) is -25%; in test [5] (setting [8]) it was 99% (active); in test [5] (at 50.0 µM), 90.7% (active); in test [6] (setting [7]), -13%; in test [6] (setting [8]), 99% (active); in test [6] (at 50.0 µM) it was 81.3% (active).

With `CN(Cc1cc(Cl)cc(Cl)c1)CC(C(=O)c1ccccc1)c1ccccc1` (stereo not given), the growth inhibition in test [1] (setting [7]) is 21%; in test [1] (setting [8]), 86% (active); in test [1] (at 50.0 µM), 81.7% (active); in test [2] (setting [7]) it was 13%; in test [2] (setting [8]) it was 90% (active); in test [2] (at 50.0 µM), 96.5% (active). For the same compound, the growth inhibition in test [3] (setting [7]) was 57%; in test [3] (setting [8]), 96% (active); in test [3] (at 50.0 µM), 93.3% (active); in test [4] (setting [7]), 3%; in test [4] (setting [8]) it was 85% (active); in test [4] (at 50.0 µM) it was 50.3%. For the same compound, the growth inhibition in test [5] (setting [7]) was 14%; in test [5] (setting [8]), 94% (active); in test [5] (at 50.0 µM), 41.5%; in test [6] (setting [7]) it was 29%; in test [6] (setting [8]) it was 91% (active); in test [6] (at 50.0 µM), 97.3% (active).

Take `Clc1cc2c(c3ncccc13)OCN(Cc1ccccc1)C2`: the growth inhibition in test [1] (setting [7]) is 16%; in test [1] (setting [8]) it was 76% (active); in test [1] (at 50.0 µM), 99.2% (active); in test [2] (setting [7]), 1%; in test [2] (setting [8]), 33%; in test [2] (at 50.0 µM), 99.5% (active). Besides, the growth inhibition in test [3] (setting [7]) is 14%; in test [3] (setting [8]), 98% (active); in test [3] (at 50.0 µM), 99.5% (active); in test [4] (setting [7]), 9%; in test [4] (setting [8]), 98% (active); in test [4] (at 50.0 µM) it was 99.2% (active). The growth inhibition in test [5] (setting [7]) is -3%; in test [5] (setting [8]), 99% (active); in test [5] (at 50.0 µM) it was 99.4% (active); in test [6] (setting [7]), 23%; in test [6] (setting [8]), 99% (active); in test [6] (at 50.0 µM), 99.3% (active).

As to `c1ccc2c(c1)N=c1ccccc1=P21c2ccccc2Nc2ccccc21`, the growth inhibition is 89% (active) in test [1] (setting [7]); 99% (active) in test [1] (setting [8]); 87.3% (active) in test [1] (at 50.0 µM); 93% (active) in test [2] (setting [7]); 99% (active) in test [2] (setting [8]); 90.9% (active) in test [2] (at 50.0 µM). Also, the growth inhibition in test [3] (setting [7]) is 84% (active); in test [3] (setting [8]), 99% (active); in test [3] (at 50.0 µM), 87.8% (active); in test [4] (setting [7]) it was 85% (active); in test [4] (setting [8]) it was 99% (active); in test [4] (at 50.0 µM), 89.5% (active). Further, the growth inhibition in test [5] (setting [7]) is 97% (active); in test [5] (setting [8]), 99% (active); in test [5] (at 50.0 µM), 89.8% (active); in test [6] (setting [7]) it was 92% (active); in test [6] (setting [8]), 99% (active); in test [6] (at 50.0 µM) it was 83.2% (active).

Regarding `C1=C(c2ccccc2)C(=Nc2ccccc2)SC1=Nc1ccccc1`, the growth inhibition was 52% in test [1] (setting [7]); 100% (active) in test [1] (setting [8]); 99% (active) in test [1] (at 50.0 µM); 46% in test [2] (setting [7]); 100% (active) in test [2] (setting [8]); 99.5% (active) in test [2] (at 50.0 µM). In addition, the growth inhibition is 32% in test [3] (setting [7]); 99% (active) in test [3] (setting [8]); 99.5% (active) in test [3] (at 50.0 µM); 33% in test [4] (setting [7]); 99% (active) in test [4] (setting [8]); 99.3% (active) in test [4] (at 50.0 µM). Moreover, the growth inhibition in test [5] (setting [7]) is 53%; in test [5] (setting [8]), 99% (active); in test [5] (at 50.0 µM), 99% (active); in test [6] (setting [7]), 38%; in test [6] (setting [8]), 99% (active); in test [6] (at 50.0 µM), 99.5% (active).

Turning to `O=[N+]([O-])c1ccc(/C=C/[n+]2ccc3ccccc3c2)o1`, the growth inhibition is 29% in test [1] (setting [7]); 93% (active) in test [1] (setting [8]); 98.8% (active) in test [1] (at 50.0 µM); 24% in test [2] (setting [7]); 91% (active) in test [2] (setting [8]); 98.8% (active) in test [2] (at 50.0 µM). Also, the growth inhibition was 40% in test [3] (setting [7]); 98% (active) in test [3] (setting [8]); 98.9% (active) in test [3] (at 50.0 µM); -6% in test [4] (setting [7]); 95% (active) in test [4] (setting [8]); 96.2% (active) in test [4] (at 50.0 µM). Also, the growth inhibition was 10% in test [5] (setting [7]); 97% (active) in test [5] (setting [8]); 99.2% (active) in test [5] (at 50.0 µM); 52% in test [6] (setting [7]); 97% (active) in test [6] (setting [8]); 99% (active) in test [6] (at 50.0 µM).

With `CC1=C(C)C(=O)C2=C(OCCCO2)C1=O`, the growth inhibition was -9% in test [1] (setting [7]); -12% in test [1] (setting [8]); -6.55% in test [1] (at 50.0 µM); 9% in test [2] (setting [7]); -19% in test [2] (setting [8]); -21.1% in test [2] (at 50.0 µM). Also, the growth inhibition is -2% in test [3] (setting [7]); 11% in test [3] (setting [8]); -0.8% in test [3] (at 50.0 µM); -21% in test [4] (setting [7]); 5% in test [4] (setting [8]); 5.35% in test [4] (at 50.0 µM). Besides, the growth inhibition in test [5] (setting [7]) is -13%; in test [5] (setting [8]), -19%; in test [5] (at 50.0 µM) it was 48.8%; in test [6] (setting [7]), -24%; in test [6] (setting [8]) it was -19%; in test [6] (at 50.0 µM) it was 10%.

The values above are taken from PubChem BioAssay (NCI).
